Assay results as given in PubChem BioAssay AID504725 (Broad Institute, 2011).
Potency and affinity values are given separately. Activity calls are given as the source filed them. How the calls were made is not given here.

Biological target: KSHV LANA C-terminal domain (residues 932-1162) binding to LBS DNA (UniProt O40947)
Assay: inhibitors of C-LANA binding to LBS DNA, dose response, biochemical, fluorescence polarization, cherry-picked samples (AID 504725)
Settings: MBP-C-LANA / FAM-LBS DNA fluorescence polarization, percent change from plate compound-well median; series mostly up to 35 µM

outcome, inactive:
O=c1nc(N2CCOCC2)ccn1-c1nc(-c2ccccc2)sc1-c1ccccc1
COc1ccc(N=C2SC(CC(=O)Nc3ccccc3)C(=O)N2Cc2ccco2)cc1 (centres undefined)
S=c1[nH]nc([C@@H]2C[C@H]2c2ccccc2)n1-c1ccccc1Cl
COC(=O)c1ccc(OCC(O)CN2CCC(C)CC2)cc1 (centres undefined)
CCCc1nnc(NC(=O)CCC(=O)NCc2ccc(OC)cc2)s1
CC1CC(C)(C)NC(=S)N1CC(=O)N(C)Cc1ccccc1 (centres undefined)
NC1=NC[C@@H](Cc2ccc(O)cc2)N1CCc1cc(C(F)(F)F)cc(C(F)(F)F)c1
O=S(=O)(NCc1cccnc1)c1ccc(Cl)s1
COc1cc(C(=O)O)cc(NC(=O)c2ccco2)c1OC
CC(=O)N(C(C)=O)N1C(=O)c2cccc3c(N4CCOCC4)ccc(c23)C1=O
O=C(C1CCCO1)N1CCN(c2ncccn2)CC1 (centres undefined)
O=C1C=C(c2ccoc2)N2CCC[C@H]2C1
O=C(Nc1ccccc1F)c1coc(=O)c(Br)c1
COc1cc(C(=S)N2CCN(c3cccc(Cl)c3)CC2)ccc1O
NC(=O)C1=NOC(CNc2ncc(C(F)(F)F)cc2Cl)C1 (centres undefined)
O=C(Nc1cc(Cl)ccc1-n1cncn1)c1cccs1
CCOCCCn1c(SCC(=O)NC(C)(C)C)nc2ccccc2c1=O
NNC(=O)C1C(O)CCC2CN3CCc4c([nH]c5ccccc45)C3CC21 (centres undefined)
O=C(NCCCN1CCCC1=O)c1ccc2c(c1)ncn2C1CCCCC1
